# According to PubChem BioAssay AID940 (Emory University Molecular Libraries Screening Center, 2007):
# “And” between values parts separate entries of the source, which are not always exact repeats. Equal values may be shown once. About 2,200 (0.85%) of roughly 260,000 compounds were called active. The entries come from a sample that favours actives as a whole. Unmarked numbers belong to inactive results.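 The calls were made as follows: active = compounds whose cAMP rise, as percent of the full-agonist control response, exceeds 60; inactive = the rest.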
# Target: Prostaglandin E2 receptor EP2 subtype (Homo sapiens) (UniProt P43116)
# Experiment: modulation of human EP2 prostaglandin signaling – cell-based, HTRF cAMP, PGE2 stimulation, primary screen (AID 940);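 also: rat C6 glioma line stably carrying human EP2 under a CMV promoter; the protocol text gives 20 µM as final concentration; 100% = response of wells given 1 µM PGE2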
# Details: EP2-expressing cells, cAMP HTRF FRET, PGE2 co-stimulation; at 25 µM; active compounds read high
# Prostaglandin E2 receptor EP2 subtype (Homo sapiens), sequence (P43116 whole entry, looked up): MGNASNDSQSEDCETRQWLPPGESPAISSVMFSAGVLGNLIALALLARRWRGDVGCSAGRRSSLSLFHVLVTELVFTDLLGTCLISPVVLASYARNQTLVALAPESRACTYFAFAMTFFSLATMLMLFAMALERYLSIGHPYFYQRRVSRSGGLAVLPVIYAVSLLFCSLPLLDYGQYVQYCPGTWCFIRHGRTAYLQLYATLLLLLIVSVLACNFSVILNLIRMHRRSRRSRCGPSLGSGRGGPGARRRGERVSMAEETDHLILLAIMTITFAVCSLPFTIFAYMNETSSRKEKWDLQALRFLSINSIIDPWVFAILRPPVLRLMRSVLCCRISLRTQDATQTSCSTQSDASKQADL
row,SMILES,induction
1,Cc1nn(CC#N)c(=O)n1N(C)c1ncc(C(F)(F)F)cc1Cl,2.11%
2,COc1ccc2c(c1)C(C)=CC(C)(C)N2C(=O)CNCc1ccc2c(c1)OCO2,62.2% (active)
3,Cc1sc2ncnc(NCC(=O)O)c2c1C,2.64%
4,O=C(NCCO)C(=O)NCC1COc2ccccc2O1 (configuration not stated),-12.4%
5,Cc1ccccc1-c1n[nH]c(=S)n1C,25.6%
6,COc1cc(OC)cc(OCC(O)Cn2c(C)nc3ccccc32)c1 (configuration not stated),-45%
7,c1ccc(C(c2nnnn2C2CCCCC2)N2CCc3ccccc3C2)cc1 (configuration not stated),68.5% (active)
8,COc1cccc(CN2CCC(C(=O)NC(C)(C)C)CC2)c1O,-12.3%
9,Cc1ccc(-n2c(SCC(=O)Nc3ccc4c(c3)OCO4)nnc2-c2ccccn2)cc1,4.01%
10,Cc1ccc(C(=O)c2c(NC(=O)c3ccncc3)sc3c2CCCC3)cc1,68.7% (active)
11,O=c1c2ccccc2c(-c2ccccc2)nn1-c1ccccn1,11.6%
12,CCOc1ccc2nc(Nc3nc(C)c(C(C)=O)c(C)n3)nc(C)c2c1,-18.1%
13,CCOc1ccc2[nH]c(=O)c(CN(Cc3ccccc3)Cc3nnnn3C3CCCC3)cc2c1,-7.93%
14,Cc1cccc2cc(CN(Cc3cccs3)C(c3nnnn3C3CCCC3)C(C)C)c(=O)[nH]c12 (configuration not stated),63.3% (active) and 74.3% (active)
15,Cc1ccc(C)c(NC(=O)c2ccc3nccnc3c2)c1,-54%
16,Nc1nonc1-c1nc2ccccc2n1Cc1ccc(F)cc1,28.5%
17,C=CCn1c(SCC(=O)Nc2ccccc2F)nc2sc(C)c(C)c2c1=O,-87.9%
18,COc1nc(C)c(CC(=O)Nc2ccc3[nH]c4c(c3c2)CCCC4)c(OC)n1,-85%
19,CCCn1c(=O)[nH]c2c(C(N)=O)nc(-c3ccccc3F)nc21,-12.9%
20,O=C(COC(=O)c1ccccc1)Nc1ccccc1Sc1ccccc1,68.5% (active)
21,O=c1oc2ccccc2cc1-c1csc(Nc2cccc(O)c2)n1,-123%
22,O=C1Cc2ccccc2Sc2ccc(Cl)cc21,61.4% (active)
23,CC(C)c1nc(N2CCOCC2)c(C#N)c2c1COC(C)(C)C2,-103%
24,Cc1sc2ncnc(Sc3nc4ccccc4s3)c2c1C,17.8%

row,SMILES,induction
1,CC(=O)c1c(-c2ccccc2)c2ccccc2[nH]c1=O,7.65%
2,CCOc1ccc(/C=N/NC(N)=S)cc1,-0.15%
3,C=COCCNC(=O)C1CCN(c2nc3ccccc3n2CC)CC1,-36.5%
4,CCc1ccc(NC(=O)C2CCN(C(=O)c3cccs3)CC2)cc1,15.7%
5,COc1ccc(C)cc1N(CC(=O)NC1CCCC1)C(=O)c1snc(C(N)=O)c1N,-63.9%
6,COc1ccc2[nH]c(=O)c(CN(C3CCCC3)C(c3nnnn3Cc3ccccc3)C(C)C)cc2c1 (configuration not stated),40.1%
7,CSc1nc2nc(-c3cccc(C(F)(F)F)c3)ccn2n1,27.7%
8,O=c1c2ccccc2nc2n1C1(CCCCC1)Cc1ccccc1-2,68.8% (active)
9,O=c1oc2ccccc2n1CCCOc1cccc2ccccc12,74.5% (active)
10,CCn1c(=O)oc2cc(S(=O)(=O)N3CCCN(C(C)=O)CC3)ccc21,-12.2%
11,COc1cccc(CN2CCN(C(=O)CCn3nnc4ccccc43)[C@@H](C)C2)c1,-13.9%
12,COc1cccc(CN2CCN(C(=O)c3ccccn3)[C@@H](C)C2)c1,-14.5%
13,Cc1nn2c(NCc3cccnc3)c3c(nc2c1-c1cccs1)CCC3,-40.8%
14,COc1ccc(Cc2n[nH]c(=S)n2C)cc1,25.4%
15,COC(=O)CSc1nc2ccccc2c(=O)n1Cc1ccccc1,47.6%
16,Cc1cccc(C(=O)Nc2ccccc2N2CCN(c3ccc(F)cc3)CC2)c1,49.9%
17,Cc1cc(=O)n2c3c(cccc13)CCC2,1.93%
18,CC(C)NC(=O)CN1N=C(c2ccccc2)Cn2c(cc3ccccc32)C1=O,-36.4%
19,CC(C)[C@H](Cn1nc(-c2cccs2)ccc1=O)NC(=O)Cn1cnc2ccccc2c1=O,-6.72%
20,Cc1cc(C)cc(NS(=O)(=O)c2ccc(Oc3ncc(C(F)(F)F)cc3Cl)cc2)c1,57.5%
21,CCOC(=O)C(C)n1nc(-c2ccccc2)c2ccccc2c1=O (configuration not stated),49.3%
22,CCc1ccccc1NC(=O)Cc1cn(C)c2ccccc12,23.9%
23,Cc1nc2ccccc2c(-c2ccccc2)c1C(=O)c1ccccc1,94.7% (active)
